We go through 17 compounds from PubChem BioAssay (NCATS).

The nature of assay [1]: Quantitative High-Throughput drug screen in 47 multiple myeloma cell lines against the NCATS MIPE library collection: OCIMY7_PLB cell viability assay (AID 1918987). Further: nearly all actives have a fitted effect of over 65% in size. Further: potency means the concentration at half of the fitted maximal effect. Put shortly: (§1)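 Viability after 48 h drug exposure was measured as ATP-dependent luminescence. Cells, 500 per well, sat at 37 °C under 5% CO2; DMSO wells set 100%, media-only wells 0%.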
A short description of assay [2]: Quantitative High-Throughput drug screen in 47 multiple myeloma cell lines against the NCATS MIPE library collection: OCIMY5_PLB cell viability assay (AID 1918988). Further: nearly all actives have a fitted effect of over 65% in size. Further: potency means the concentration at half of the fitted maximal effect. In outline:
as §1

Assay [3] is described as follows: Quantitative High-Throughput drug screen in 47 multiple myeloma cell lines against the NCATS MIPE library collection: U266_ATCC cell viability assay (AID 1919864). Further: nearly all actives have a fitted effect of over 35% in size. Further: potency means the concentration at half of the fitted maximal effect. Put shortly: as §1
Assay [4] is described as follows: Quantitative High-Throughput drug screen in 47 multiple myeloma cell lines against the NCATS MIPE library collection: XG1_PLB cell viability assay (AID 1919866). Further: nearly all actives have a fitted effect of over 35% in size. Further: potency means the concentration at half of the fitted maximal effect. Put shortly:
as §1

A short description of assay [5]: Quantitative High-Throughput drug screen in 47 multiple myeloma cell lines against the NCATS MIPE library collection: VP6_DJ cell viability assay (AID 1919867). Further: nearly all actives have a fitted effect of over 40% in size. Further: potency means the concentration at half of the fitted maximal effect. Put shortly: as §1
Assay [6] is described as follows: Quantitative High-Throughput drug screen in 47 multiple myeloma cell lines against the NCATS MIPE library collection: UTMC2_PLB cell viability assay (AID 1919868). Further: nearly all actives have a fitted effect of over 55% in size. Further: potency means the concentration at half of the fitted maximal effect. Put shortly:
as §1

Assay [7] is described as follows: Quantitative High-Throughput drug screen in 47 multiple myeloma cell lines against the NCATS MIPE library collection: PE2_PLB cell viability assay (AID 1919869). Further: nearly all actives have a fitted effect of over 35% in size. Further: potency means the concentration at half of the fitted maximal effect. In outline: as §1
Assay [8] can be described thus: Quantitative High-Throughput drug screen in 47 multiple myeloma cell lines against the NCATS MIPE library collection: PCM6_Riken cell viability assay (AID 1919870). Further: nearly all actives have a fitted effect of over 30% in size. Further: potency means the concentration at half of the fitted maximal effect. In outline:
as §1

Assay [9] is described as follows: Quantitative High-Throughput drug screen in 47 multiple myeloma cell lines against the NCATS MIPE library collection: RPMI8226_ATCC cell viability assay (AID 1919871). Further: nearly all actives have a fitted effect of over 30% in size. Further: potency means the concentration at half of the fitted maximal effect. Put shortly:
as §1

Assay [10] in a line: Quantitative High-Throughput drug screen in 47 multiple myeloma cell lines against the NCATS MIPE library collection: KMS28BM_JCRB cell viability assay (AID 1919874). Further: nearly all actives have a fitted effect of over 35% in size. Further: potency means the concentration at half of the fitted maximal effect. Put shortly: as §1
Assay [11] is described as follows: Quantitative High-Throughput drug screen in 47 multiple myeloma cell lines against the NCATS MIPE library collection: OPM1_PLB cell viability assay (AID 1918989). Further: nearly all actives have a fitted effect of over 40% in size. Further: potency means the concentration at half of the fitted maximal effect. In outline:
as §1

A short description of assay [12]: Quantitative High-Throughput drug screen in 47 multiple myeloma cell lines against the NCATS MIPE library collection: XG6_PLB cell viability assay (AID 1919865). Further: nearly all actives have a fitted effect of over 40% in size. Further: potency means the concentration at half of the fitted maximal effect. Put shortly: as §1
Assay [13] can be described thus: Quantitative High-Throughput drug screen in 47 multiple myeloma cell lines against the NCATS MIPE library collection: KMS11_JCRBsus cell viability assay (AID 1919873). Further: nearly all actives have a fitted effect of over 50% in size. Further: potency means the concentration at half of the fitted maximal effect. In outline: as §1
Assay [14] can be described thus: Quantitative High-Throughput drug screen in 47 multiple myeloma cell lines against the NCATS MIPE library collection: OPM2_DSMZ cell viability assay (AID 1919872). Further: nearly all actives have a fitted effect of over 30% in size. In outline: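 We plated 500 myeloma cells per well, pinned in MIPE 4.0 compounds, and incubated for 48 hours at 37C. ATP was then quantified with CellTiter-Glo, with DMSO and media-only wells defining 100% and 0%.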

Assay [15] is described as follows: Quantitative High-Throughput drug screen in 47 multiple myeloma cell lines against the NCATS MIPE library collection: SKMM1_PLB cell viability assay (AID 1919863). Further: nearly all actives have a fitted effect of over 35% in size. Further: potency means the concentration at half of the fitted maximal effect. On viability: series mostly up to about 46 µM. The settings on record: SKMM1 myeloma viability, CellTiter-Glo ATP, 48 h; viability: hits give low values. Put shortly: as §1

Inconclusive results are not listed. Values without a mark were called inactive. Calls of active or inactive are those of the source. The call rests on the fitted dose curve; in most records, active means well fitted cell-killing curve with a large enough effect; inconclusive means small, poorly fitted or top-dose-only effect, or effect the other way; inactive means no such curve, though single readings can be large or run the other way.

With `Clc1ccc(C(Cn2ccnc2)OCc2ccc(Sc3ccccc3)cc2)c(Cl)c1` (stereo unspecified), the Potency in assay [1] was 26.4 µM (active); in assay [2] it was 26.4 µM (active); in assay [4], 23.5 µM (active); in assay [5], 20.9 µM (active); in assay [6], 33.2 µM (active); in assay [7] it was 20.9 µM (active). The results for the Potency in assay [8], in assay [9] and in assay [10] were 18.7 µM (active), 23.5 µM (active) and 20.9 µM (active), respectively. Moreover, the Potency result in assay [3] is “inactive”.

As to `Cc1ccc(Nc2nccc(N(C)c3ccc4c(C)n(C)nc4c3)n2)cc1S(N)(=O)=O`, the Potency in [1] was 18.7 µM (active); in assay [2], 16.6 µM (active); in assay [11] it was 14.8 µM (active); in [12], 11.8 µM (active); in [4], 9.35 µM (active); in [5], 16.6 µM (active). Moreover, the Potency was 16.6 µM (active) in [7], 4.69 µM (active) in assay [8] and 14.8 µM (active) in assay [9]. For the same compound, in assay [10], the Potency entry is “inactive”.

Consider `COc1c(O)cc2c(c1O)[C@@H]1O[C@H](CO)[C@@H](O)[C@H](O)[C@H]1OC2=O`, for which the Potency result in assay [1], in assay [2], in assay [11], in assay [3], in [5] and in assay [7] was “inactive” in each case. In addition, the Potency result in assay [8], in assay [9], in assay [13] and in assay [10] was “inactive” throughout.

`Nc1nc(N)c(N=O)c(OCC2CCCCC2)n1`: the Potency is 1.48 µM (active) in [1]; 13.2 µM (active) in [2]; 7.43 µM (active) in assay [11]; 16.6 µM (active) in assay [3]; 2.96 µM (active) in [12]; 4.69 µM (active) in assay [4]. Moreover, the Potency is 2.96 µM (active) in [5]; 9.35 µM (active) in [7]; 5.26 µM (active) in assay [8]; 6.62 µM (active) in assay [13]; 16.6 µM (active) in assay [10].

Turning to `COC1=C(OC)C(=O)C(CCCCCCCCCCO)=C(C)C1=O`, the Potency in assay [1] is 16.6 µM (active); in [2] it was 20.9 µM (active); in assay [12] it was 20.9 µM (active); in assay [4], 16.6 µM (active); in [5], 14.8 µM (active); in assay [7], 26.4 µM (active). The values for the Potency in assay [8] and in assay [13] were 16.6 µM (active) and 14.8 µM (active), respectively. Moreover, the Potency entry in [9] and in assay [14] was “inactive” in each case.

Turning to `CN(C)c1ccc2nc3ccc(=[N+](C)C)cc-3sc2c1`, the Potency in assay [1] is 2.35 µM (active); in assay [2] it was 0.526 µM (active); in [11], 3.72 µM (active); in [15] it was 1.66 µM (active); in assay [3], 8.33 µM (active); in [12], 5.26 µM (active). Moreover, the Potency was 1.32 µM (active) in assay [4]; 1.32 µM (active) in assay [5]; 3.72 µM (active) in assay [7]; 1.05 µM (active) in [8]; 6.62 µM (active) in assay [9]; 2.64 µM (active) in assay [13]. For the same compound, the Potency in assay [10] was 2.96 µM (active).

As to `CCN(CC)CCOc1ccc(Cc2ccccc2)cc1`, the Potency result in [1], in assay [12], in assay [4], in assay [6], in assay [7] and in assay [14] was “inactive” throughout. Further, the Potency in [2] is 11.8 µM (active); in assay [3] it was 20.9 µM (active).

Take `Cc1cccc(CN2CCN(C(c3ccccc3)c3ccc(Cl)cc3)CC2)c1` (stereo unspecified): the Potency in assay [1] is 9.35 µM (active); in assay [2] it was 20.9 µM (active); in assay [11] it was 20.9 µM (active); in assay [12], 14.8 µM (active); in [8], 16.6 µM (active).

As usually defined, the viability is a read-out of living cells in per cent, often relative to untreated cells. Turning to `COc1ccc2cc([C@H](C)C(=O)O)ccc2c1`, the results for the Potency in [1] and in assay [2] were 33.2 µM (active) and 20.9 µM (active), respectively. In addition, the viability in assay [15] was 105%. Moreover, the Potency result in assay [3], in assay [12], in assay [7], in assay [9], in [14] and in assay [10] was “inactive” in each case.

In the case of `O=C(NCC1CCCCN1)c1cc(OCC(F)(F)F)ccc1OCC(F)(F)F` (stereo unspecified), the Potency is 7.43 µM (active) in assay [1]; 9.35 µM (active) in [11]; 9.35 µM (active) in assay [3]; 3.32 µM (active) in [12]; 3.32 µM (active) in [4]; 3.72 µM (active) in [5]. For the same compound, the Potency was 9.35 µM (active) in assay [7], 4.69 µM (active) in assay [8], 23.5 µM (active) in [13] and 18.7 µM (active) in assay [10].

With `CC(S)C(=O)NCC(=O)O` (stereo unspecified), the Potency result in [2], in [11], in assay [12], in [4], in assay [7] and in [8] was “inactive” in each case. Besides, the Potency result in [9], in [14], in assay [13] and in assay [10] was “inactive” each time. Besides, the viability in [15] is 132%.

Turning to `O=c1cc(N2CCOCC2)oc2c(-c3ccccc3)cccc12`, the Potency in [2] was 13.2 µM (active); in assay [11] it was 10.5 µM (active); in assay [15], 14.8 µM (active); in assay [3] it was 18.7 µM (active).

Consider `O=C(O)c1cn(-c2ccc(F)cc2)c2cc(N3CCNCC3)c(F)cc2c1=O`, for which the Potency entry in assay [1], in assay [11], in assay [12], in [4], in assay [6] and in assay [7] was “inactive” throughout. Besides, the Potency entry in assay [8], in assay [9], in assay [14], in [13] and in assay [10] was “inactive” each time.

Regarding `O=C(O)c1cccc(-c2noc(-c3ccccc3F)n2)c1`, the Potency is 9.35 µM (active) in [2], 9.35 µM (active) in assay [15] and 18.7 µM (active) in assay [3]. Further, the Potency result in [11], in [12], in assay [4], in [7], in assay [8] and in assay [9] was “inactive” throughout. Further, the Potency entry in assay [14], in assay [13] and in [10] was “inactive” in each case.

`COc1ccccc1N1CCN(CCN(C(=O)C2CCCCC2)c2ccccn2)CC1`: the Potency is 7.43 µM (active) in assay [1], 1.48 µM (active) in assay [12], 7.43 µM (active) in [4] and 5.9 µM (active) in [5]. The Potency result in [11], in assay [6], in assay [9], in assay [14], in [13] and in [10] was “inactive” in each case. Moreover, the viability in assay [15] is 126%.

As for `CC(C)(S)[C@@H](N)C(=O)O`, the Potency entry in assay [1], in [11], in [12], in assay [4], in assay [5] and in [7] was “inactive” in each case. The Potency entry in [8], in assay [9], in [14] and in [13] was “inactive” in each case. Besides, the viability in assay [15] was 133%.

Turning to `COc1cc2c(N3CCN(C(=O)Nc4ccc(OC(C)C)cc4)CC3)ncnc2cc1OCCCN1CCCCC1`, the Potency in [1] was 16.6 µM (active); in assay [11], 9.35 µM (active); in assay [3], 23.5 µM (active); in assay [12], 18.7 µM (active); in assay [4], 13.2 µM (active); in [5] it was 8.33 µM (active). Further, the Potency was 4.18 µM (active) in [6], 16.6 µM (active) in [7], 6.62 µM (active) in assay [8] and 26.4 µM (active) in [13].
